Earlier results, collected in PubChem BioAssay AID977611.
About 3,900 (100%) of roughly 3,900 compounds were called active. No cut-off is given here; in the data, nearly all actives have Kd up to about 4200 µM. The set was probably picked from earlier hits. The list shows a part of the results. Where a SMILES comes first, the peptide text is derived from it. Non-standard residues stand in square brackets, D forms with d. Square brackets hold non-standard residues; d marks the D form. Residues, ends and D or L forms follow the SMILES beside them. Peptide text beside a SMILES is read from it. [ ]: non-standard residue; d: D form. Orn(CH(NH2)2) = NC(N)NCCC[C@H](N)C(=O)O; Nva = CCC[C@H](N)C(=O)O

Assay: PubChem AID 977611
Conditions: PDB protein-ligand complexes, literature Kd

Molecule: CC[C@H](C)[C@H](NC(=O)[C@@H](N)CCCNC(N)N)C(=O)N[C@@H](CO)C(=O)N[C@@H](C)C(=O)N[C@@H](CC(=O)O)C(=O)N[C@@H](C)C(=O)N[C@@H](CCSC)C(=O)N[C@@H](CCSC)C(=O)N[C@@H](CCC(N)=O)C(=O)N[C@@H](C)C(=O)N[C@@H](CC(C)C)C(=O)N[C@@H](CC(C)C)C(=O)NCC(=O)N[C@@H](C)C(=O)N[C@@H](CCCNC(N)N)C(=O)N[C@@H](C)C(=O)N[C@@H](CCCCN)C(=O)O (H-[Orn(CH(NH2)2)]ISADAMMQALLGA[Orn(CH(NH2)2)]AK-OH)
- Kd (protein: Regulatory Domain of Human Cardiac Troponin C and Ca2+, PDB entry 2krd): 2000 µM (active)
- Kd (protein: human Cardiac Troponin-C(cNTnCCa2+), PDB entry 1mxl): 154 µM (active)

Molecule: CC[C@H](C)[C@H](NC(=O)[C@H](CCC(=O)O)NC(=O)[C@H](CCC(=O)O)NC(=O)[C@@H](N)CC(=O)O)C(=O)N[C@@H](CCC(=O)O)C(=O)N[C@@H](CCCNC(N)N)C(=O)N[C@@H](CCC(N)=O)C(=O)N[C@@H](CC(C)C)C(=O)N[C@@H](CCCCN)C(=O)N[C@@H](C)C(=O)N[C@@H](CC(C)C)C(=O)NCC(=O)N[C@H](C(=O)N[C@@H](CC(=O)O)C(=O)O)C(C)C (H-DEEIE[Orn(CH(NH2)2)]QLKALGVD-OH)
- Kd (protein: Vacuolar protein sorting-associating protein 4B, PDB entry 2jqk): 402 µM (active)

Molecule: CSCC[C@H](NC(=O)CNC(=O)[C@H](C)NC(=O)[C@@H](N)CCC(=O)O)C(=O)N[C@H](C(=O)N[C@@H](CC(C)C)C(=O)NCC(=O)N[C@@H](C)C(=O)N[C@@H](CCCNC(N)N)C(=O)N[C@@H](CCCCN)C(=O)N[C@@H](CC(C)C)C(=O)N[C@@H](CCCCN)C(=O)N[C@@H](CCCCN)C(=O)N[C@@H](CC(C)C)C(=O)NCC(=O)O)[C@@H](C)O (H-EAGMTLGA[Orn(CH(NH2)2)]KLKKLG-OH)
- Kd (protein: Importin subunit alpha-2, PDB entry 3btr): 5 µM (active)

Molecule: CC[C@H](C)[C@H](NC(=O)[C@H](C)NC(=O)[C@H](CC(C)C)NC(=O)[C@H](CCC(N)=O)NC(=O)[C@H](CCCNC(N)N)NC(=O)CNC(=O)[C@@H](NC(=O)[C@H](CCC(N)=O)NC(=O)CN)C(C)C)C(=O)N[C@H](C(=O)NCC(=O)N[C@@H](CC(=O)O)C(=O)N[C@@H](CC(=O)O)C(=O)N[C@H](C(=O)N[C@@H](CC(N)=O)C(=O)N[C@@H](CCCNC(N)N)C(=O)O)[C@@H](C)CC)[C@@H](C)CC
- Kd (protein: BCL-XL, PDB entry 1bxl): 0.34 µM (active)

Molecule: COc1ccc2c(c1OC)CN(C)c1c-2ccc2cc3c(cc12)OCO3
- Kd (protein: Chitinase A, PDB entry 3arw): 0.7 µM (active)

Molecule: O=C(O)[C@@H]1COc2ccccc2O1
- Kd (protein: Pantothenate synthetase (T2A, E77G mutation), PDB entry 4de5): 700 µM (active)
- Kd (protein: Pantothenate synthetase (T2A, E77G mutation), PDB entry 4g5f): 900 µM (active)

Molecule: CC(C)C[C@H](NC(=O)[C@H](CCC(N)=O)NC(=O)[C@H](CS)NC(=O)[C@H](CO)NC(=O)[C@@H](N)CC(C)C)C(=O)N[C@@H](Cc1ccc(O)cc1)C(=O)N[C@@H](CCC(N)=O)C(=O)N[C@@H](CCCNC(N)N)C(=O)O (H-LSCQLYQ[Orn(CH(NH2)2)]-OH)
- Kd (protein: Thymidylate synthase, PDB entry 3n5e): 0.151 µM (active)

Molecule: CC(=O)NCCCC[C@H](NC(=O)[C@H](CCCNC(N)N)NC(=O)CNC(=O)[C@H](Cc1ccc(O)cc1)NC(=O)[C@@H](N)CO)C(=O)N[C@@H](CCCCN)C(=O)N[C@@H](CCCNC(N)N)C(=O)N[C@@H](CCCNC(N)N)C(=O)N[C@@H](CCC(N)=O)C(=O)N[C@@H](CCCNC(N)N)C(=O)N[C@@H](CS)C(=O)O (H-SYG[Orn(CH(NH2)2)]K(Ac)K[Orn(CH(NH2)2)][Orn(CH(NH2)2)]Q[Orn(CH(NH2)2)]C-OH)
- Kd (protein: p300/CBP-associated factor (PCAF), PDB entry 1jm4): 10 µM (active)

Molecule: CC(C)C[C@H](NC(=O)[C@H](CCCNC(N)N)NC(=O)[C@H](CCC(N)=O)NC(=O)[C@H](Cc1ccc(O)cc1)NC(=O)[C@@H](N)CC(=O)O)C(=O)O (H-DYQ[Orn(CH(NH2)2)]L-OH)
- Kd (protein: AP-3 complex subunit mu-1, PDB entry 4ikn): 14 µM (active)

Molecule: H-AEDDVE-OH
- Kd (protein: AH RECEPTOR-INTERACTING PROTEIN, PDB entry 4apo): 12.3 µM (active)

Molecule: CSCC[C@H](NC(=O)[C@H](CCCNC(N)N)NC(=O)[C@H](CO)NC(=O)[C@H](C)N)C(=O)N[C@@H](CCC(=O)O)C(=O)N[C@@H](CCC(=O)O)C(=O)N[C@H](C(=O)N[C@@H](CC(=O)O)C(=O)O)C(C)C (H-AS[Orn(CH(NH2)2)]MEEVD-OH)
- Kd (protein: Protein UNC-45, PDB entry 4i2z): 13.5 µM (active)

Molecule: CSCC[C@H](N)C(=O)N[C@@H](C)C(=O)N[C@@H](CO)C(=O)O (H-Met-Ala-Ser-OH)
- Kd (protein: human-like mitochondrial peptide deformylase (G47C, L112E mutant), PDB entry 4je8): 6.1 µM (active)

Molecule: CC(C)[C@H](NC(=O)[C@H](CC(=O)O)NC(=O)[C@@H](NC(=O)[C@H](CC(=O)O)NC(=O)[C@H](CO[P+](O)(O)O)NC(=O)[C@@H](N)CC(=O)O)[C@@H](C)O[P+](O)(O)O)C(=O)N[C@@H](CCC(=O)O)C(=O)N[C@@H](CCC(=O)O)C(=O)O
- Kd (protein: DNA topoisomerase 2-binding protein 1, PDB entry 3ueo): 94 µM (active)

Molecule: CCC[C@H](NC(=O)[C@@H](N)CO)C(=O)N[C@@H](CCSC)C(=O)N[C@@H](C)C(=O)N[C@@H](CCC(=O)O)C(=O)N[C@H](C(=O)N[C@@H](CC(=O)O)C(=O)O)C(C)C (H-S[Nva]MAEVD-OH)
- Kd (protein: AH RECEPTOR-INTERACTING PROTEIN, PDB entry 4aif): 14.4 µM (active)

Molecule: CC(=O)N[C@@H](CC(=O)O)C(=O)N[C@@H](CCC(=O)O)C(=O)N[C@H](C(=O)N[C@@H](CC(=O)O)[C@@H](C)O)C(C)C
- Kd (protein: Procaspase-3 (D175A mutation), PDB entry 4jr0): 0.0063 µM (active)

Molecule: CSCC[C@H](NC(=O)[C@H](CCC(=O)O)NC(=O)[C@@H](NC(=O)[C@H](CC(=O)O)NC(=O)[C@H](C)N)[C@@H](C)O)C(=O)N[C@@H](CCC(=O)O)C(=O)N[C@@H](CCC(=O)O)C(=O)N[C@H](C(=O)N[C@@H](CC(=O)O)C(=O)O)C(C)C (H-ADTEMEEVD-OH)
- Kd (protein: TPR repeat-containing protein associated with Hsp90, PDB entry 2lsv): 5.41 µM (active)

Molecule: CSCC[C@H](NC(=O)[C@H](CCCCN)NC(=O)[C@H](CCC(=O)O)NC(=O)[C@H](CCCCN)NC(=O)[C@H](CCCNC(N)N)NC(=O)[C@@H]1CCCN1C(=O)[C@@H]1CCCN1C(=O)[C@@H](NC(=O)[C@H](CC(C)C)NC(=O)[C@@H]1CCCN1C(=O)[C@@H]1CCCN1C(=O)[C@H](CCC(N)=O)NC(=O)CN)C(C)C)C(=O)N[C@@H](CCCNC(N)N)C(=O)NCC(=O)N[C@@H](CCCCN)C(=O)O (H-GQPPLVPP[Orn(CH(NH2)2)]KEKM[Orn(CH(NH2)2)]GK-OH)
- Kd (protein: Grb2-related adaptor protein 2(SH3 domain), PDB entry 1uti): 2.4 µM (active)

Molecule: CC(C)C[C@H](NC(=O)[C@H](CCC(=O)O)NC(=O)CNC(=O)[C@@H](NC(=O)[C@H](CO[P+](O)(O)O)NC(=O)[C@@H]1CCCN1C(=O)[C@H](CC(=O)O)NC(=O)[C@@H](NC(=O)[C@H](CCC(=O)O)NC(=O)[C@@H](N)CCCCN)C(C)C)[C@@H](C)O)C(=O)N[C@@H](CCC(N)=O)C(=O)O
- Kd (protein: Kelch-like ECH-associated protein 1, PDB entry 3wdz): 0.12 µM (active)

Molecule: CC(C)C[C@H](NC(=O)[C@H](CCCNC(N)N)NC(=O)[C@@H](N)CCCNC(N)N)C(=O)N[C@@H](CCC(N)=O)C(=O)N[C@@H](CCCCN)C(=O)NCC(=O)N[C@@H](CC(N)=O)C(=O)N[C@@H](CC(C)C)C(=O)N1CCC[C@H]1C(=O)N[C@H](C(=O)N[C@@H](CCCNC(N)N)C(=O)O)C(C)C (H-[Orn(CH(NH2)2)][Orn(CH(NH2)2)]LQKGNLPV[Orn(CH(NH2)2)]-OH)
- Kd (protein: ERK2, PDB entry 2fys): 44 µM (active)

Molecule: CSCC[C@H](NC(=O)[C@@H]1CCCN1C(=O)[C@@H](N)[C@@H](C)O)C(=O)N[C@H](C(=O)N[C@@H](CC(N)=O)C(=O)N[C@@H](CCCNC(N)N)C(=O)N[C@@H](CCC(=O)O)C(=O)N[C@@H](CC(N)=O)C(=O)N[C@@H](CCCCN)C(=O)O)C(C)C (H-TPMVN[Orn(CH(NH2)2)]ENK-OH)
- Kd (protein: STAM2 SH3 domain, PDB entry 1uj0): 27 µM (active)
